In all, about 320,000 compounds went through this assay and about 2,100 (0.66%) were called active. Another 53% or so got no clear call; they are omitted. Calls follow the shape of the dose curve; as a rule, active = well fitted inhibition curve with a large enough effect in the signal ratio, with a control signal flat (not every such curve was filed as active); inconclusive = small, poorly fitted or top-dose-only effect, or effect the other way, or a change in a side signal; inactive = flat fitted curve, though single readings scatter; the % refers to the signal ratio. Shown is part of a subset that was picked to be rich in actives.
Assay: qHTS Assay for Lipid Storage Modulators in Drosophila S3 Cells;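 as to cell number change: cells counted by Cell Tracker Red CMTPX staining in the red channel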; as to lipid storage change, negative = inhibition: % is scaled to controls: 0 for no effect and ±100 for the full control effect
Conditions: BODIPY lipid droplet fluorescence, 18-24 h, cells fed with added oleic acid; cell number change: measured here: cell count max response; series mostly up to 46.1 µM; lipid storage change, negative = inhibition: at the top concentration
Procedure, shortened: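 Laser-scanning cytometry quantifies lipid droplet accumulation (500–530 nm total intensity; droplet/cell object ratio) in oleic acid-fed (400 uM added) Drosophila S3 cells treated with a concentration series. 20 uM Triacsin C defined 100% inhibition.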
Potency is read from the fitted curve at half-maximal effect.

SMILES	lipid storage change, negative = inhibition	cell number change [%]	Potency	outcome
O=C(CCCN1C(=O)/C(=C/c2cccs2)SC1=S)NNC(=O)c1ccncc1	6.17% (inactive)	21		
COc1ccc(OC)c(NC(=O)NCCCCc2ccccc2)c1		-13.4	2.91 µM (active)	
O=S(=O)(NC1CC1)c1ccc(S(=O)(=O)N2CCN3CCCC3C2)cc1 (configuration not stated)	-25.1% (inactive)	-22		
COc1cccc(/C=N/n2nnnc2N)c1O	-18.8% (inactive)	2.87		
COC(=O)c1oc(-c2ccc(Cl)cc2)nc1C	-2.09% (inactive)	-10.5		
O=C(CSc1nnc(-c2ccccc2)o1)NC1CC1	2.05% (inactive)	-4.73		
CN(c1ccccc1)S(=O)(=O)c1ccc(C(=O)NCc2cccs2)cc1	-14.7% (inactive)			
COC(=O)CSc1nnc(CNC(=O)c2ccc(S(=O)(=O)N(C)C)cc2)n1C	4.97% (inactive)			
COC(=O)c1ccccc1NC(=O)C1CCCO1 (configuration not stated)	5.7% (inactive)	-0.0238		
FC(F)(F)c1cccc(NC(=S)NC2CCCC2)c1		-29.3	18.4 µM (active)	
Cc1ccc(-c2nc3ccccc3[nH]2)cn1	-2.7% (inactive)	10.6		
O=C(Nc1ccc(F)cc1)c1csc(Cc2ccccc2)n1	14.8% (inactive)			
CSCCC(NS(=O)(=O)c1ccccc1F)C(=O)NNC(=O)c1csc(N2CCOCC2)n1 (configuration not stated)	27.4% [at 0.0737 µM] (inactive)	-7.74		
Cc1ccc(-c2cccc(C3CC=CC4C3C(=O)N(Cc3ccccc3)C4c3ccc(C(F)(F)F)cc3)c2)cc1 (configuration not stated)	12.2% (inactive)	0.818		
CC1(C)CC(N2CCN(C(c3ccccc3)c3ccccc3)CC2)=CC(=[N+]2CCCCC2)C1		-24.2	2.06 µM (active)	
CCOc1ccc(Cn2nnc(C(=O)NCCc3ccc(Cl)cc3)c2N)cc1		1.29	18.4 µM (active)	
COc1ccc(C(=O)N2CCN(Cc3cc(OC)ccc3OC)CC2)cc1	-14.3% (inactive)	-3.67		
CN1CCc2c(sc(NC(=O)c3ccc(C(=O)c4ccccc4)cc3)c2C(N)=O)C1	-25.9% (inactive)	0.647		
COc1ccc(C(=O)Nc2cccc(S(=O)(=O)NC3=NCCCCC3)c2)cc1	10.1% (inactive)	-1.04		
Oc1[nH]c2ccccc2c1N=Nc1c(F)c(F)c(Cl)c(F)c1F	-1.55% (inactive)	-0.455		
N#Cc1ccc(/C=N/NC(=O)c2cc(-c3cccs3)nc3ccccc23)cc1	21.4% (inactive)	12.5		
S=C(Nc1ccccn1)NC1CCCCC1	22.6% (inactive)	-4.33		
COc1ccc(CCNC(=O)C(=O)NCC2OCCN2S(=O)(=O)c2cccs2)cc1 (configuration not stated)	15.5% (inactive)	0.232		
Cc1cc(Cn2nc(C(=O)NCc3cccc(Br)c3)cc2-c2ccccc2)on1		16.4	13 µM (active)	
CC(=O)c1ccc(CC2SC(N)=NC2=O)cc1 (configuration not stated)		-4.99		inactive
